HCMV inh: human cytomegalovirus inhibition; 4.5% of 410,000 active; HFF cells, HCMV-luciferase reporter, 72 h; hits give low values; activity change, negative = inhibition, % at 57.5 µM; AID 1259415; in the data active = activity change below about -60%; inconclusive = no clear call, values can overlap the other calls; inactive = above about -39%
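HFF cells seeded 16 h at 37C, treated with compounds, infected with luciferase-reporter HCMV at MOI 1 PFU/cell; luciferase read at 72 h post infection, normalized to buffer-only and Salinomycin controls.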
HCV inh: blocks hepatitis C virus. Huh7.5.1 HCVcc-Cre infection, luciferase reporter, 44 h. Potency, µM (titrated, usually from 41.8 µM), for inactives: at the top dose activity change, negative = inhibition, actives largely listed as inhibitors. 3.4% of 340,000 active; note: potency is the fitted concentration of half-maximal effect
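Whole-lifecycle infectious HCVcc-Cre system; cells 1,000/well, compound then virus (~0.5 moi) added 4 h after plating, 44 h culture. Luciferase read 15 sec following 15 min substrate incubation, room temp.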
Sm TGR block: blocks Schistosoma mansoni thioredoxin glutathione reductase. Q962Y6. 3% of 360,000 active. purified TGR, DTNB reduction, TNB absorbance 405 nm. Potency, µM (highest dose often 114 µM), inactives show at the top dose activity change, negative = inhibition, actives largely listed as inhibitors; note: potency is the fitted concentration of half-maximal effect; nearly all actives have a fitted effect of over 60% in size
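Kinetic colorimetric format: TGR-catalysed, NADPH-driven DTNB reduction monitored via TNB absorbance. Enzyme dispensed at 20 nM; compound exposure 15 min at room temperature before reaction start.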
Vaccinia mCherry: vaccinia inhibition (mCherry reporter) | Potency, µM (highest dose often 36.5 µM), for the others: at the top dose activity change, negative = inhibition, usual class: inhibitors | Vaccinia virus mCherry reporter infection, fluorescence | 0.63% of 310,000 active | AID 720579; calls by dose curve; tested in A549 cells; note: potency is the fitted concentration of half-maximal effect; nearly all actives have a fitted effect of over 35% in size
Vaccinia Venus: vaccinia inhibition (Venus reporter) | Vaccinia virus Venus reporter expression, fluorescence | Potency, µM (doses to about 36.5 µM), for the others: at the top dose activity change, negative = inhibition, usual class: inhibitors | 0.46% of 330,000 active | AID 720580; calls by dose curve; tested in A549 cells; note: potency is the fitted concentration of half-maximal effect; nearly all actives have a fitted effect of over 30% in size
FMDV inh: foot and mouth disease virus antiviral activity; 1.2% of 410,000 active; AID 1159524; Potency, µM (highest dose often 57.9 µM), for the others: top-dose activity change, negative = inhibition, actives largely listed as inhibitors; FMDV antiviral cell-based qHTS; calls by dose curve; tested in HEK293T cells; note: read-out not given here; potency is the fitted concentration of half-maximal effect; nearly all actives have a fitted effect of over 45% in size
Starred values were filed as active, the others as inactive; i = inactive; ? = inconclusive; · = not tested or not shown; [ ] = another dose, or the depositor's remark. Most compounds without a hit are left out; they make up all but 9.3% or so of the library. Unless noted, calls come from the whole dose curve; as a rule, active = well fitted curve in the direction sought with a large enough effect; inconclusive = small, poorly fitted or top-dose-only effect, or another doubt; inactive = no such curve, though single readings can be large; an effect the other way counts as inactive or inconclusive. % is set by controls: 0 for no effect and ±100 for the full control effect.

SMILES | HCMV inh | HCV inh | Sm TGR block | Vaccinia mCherry | Vaccinia Venus | FMDV inh
Cc1oc2c(c1C(=O)c1ccc(Cl)cc1)C(=O)C(=O)c1ccccc1-2 | ? | 10µM* | ? | -4.7% | 0.0% | ?
CN(C)CCNc1nc2c(c(=O)[nH]c(=O)n2C)n1CCCc1ccccc1 | 8.0 | 2.7% | 0.0% | -6.2% | -5.2% | -14.6%
N#Cc1nc(COc2cccc(Cl)c2)oc1NCCc1ccccc1 | 8.3 | · | 0.1% | -2.1% | -7.2% | -1.3%
O=C1CCc2ccc(NS(=O)(=O)c3ccc(F)cc3)cc2N1 | 33.8 | 1.7% | 4.3% | -13.7% | -27.5% | 1.1%
COC(=O)c1cc(NS(=O)(=O)c2ccc(C)c3ccccc23)ccc1N1CCOCC1 | 21.2 | 22.4µM* | -15.3% | -5.5% | -29.4% | 46.1%
NS(=O)(=O)c1ccc(CCNC(=O)CCS(=O)(=O)c2ccc(Br)cc2)cc1 | 42.0 | 9.5% | 0.0% | · | · | -9.1%
CCc1nc(N2CCN(C(C)=O)CC2)c(C#N)c2c1COC(C)(C)C2 | -8.3 | -3.2% | 2.5% | · | · | -18.4%
CC(=O)Nc1ccc2nc(SCCOc3ccccc3Cl)sc2c1 | -80.4* | · | -1.6% | ? | -19.6% | 10.0%
NC1=NC[C@@H](CC2CCCCC2)N1CCc1cc(C(F)(F)F)cc(C(F)(F)F)c1 | · | ? | · | ? | 10µM* | 35.5µM*
c1ccc(-c2cc3c(N4CCOCC4)ncnc3s2)cc1 | -17.7 | 10µM* | 0.0% | -18.0% | -26.9% | ?
COc1cccc(CN(C)C(=O)c2cc(S(=O)(=O)N3CCN(c4ccccc4)CC3)ccc2Cl)c1 | ? | ? | -9.2% | -11.0% | -27.8% | ?
CCCn1c(=O)n(C)c(=O)c2c(SCC(=O)Nc3cc(C)on3)nc(C(C)(C)C)nc21 | -2.8 | 10µM* | 5.5% | · | · | ?
CCn1c(=O)c2ccccc2n(Cc2cccc([N+](=O)[O-])c2)c1=O | · | 9.9% | 11.1% | i | -8.4% | -13.1%
Cc1cccc(NS(=O)(=O)c2ccc3[nH]c4c(c3c2)CCCCCC4)c1 | -103.3* | · | 8.1% | -19.2%[7.34 µM] | -15.5%[7.34 µM] | 27.0%
C=CCN1C(=O)/C(=C/c2cc(C)n(-c3cccnc3)c2C)C(=O)NC1=S | -14.1 | 25.2% | ? | -8.8% | 12.6% | 35.5µM*
Cc1cc(C)cc(N(CC(=O)Nc2ccccc2C(=O)N2CCOCC2)S(C)(=O)=O)c1 | 22.1 | 22.7% | -2.2% | -14.6% | -6.3% | -5.4%
CCOC(=O)c1ccc(-n2c(CCC(=O)O)ccc2-c2ccc(Br)cc2)cc1 | 27.7 | · | 20µM* | -1.2% | -2.3% | -13.1%
CCOc1ccccc1NC(=O)CN1C(=O)CC(c2ccco2)Sc2ccccc21 (stereo unspecified) | -87.0* | · | -17.7% | -23.2% | -22.1% | -18.9%
O=C1NCCc2c1[nH]c1c(Cl)ccc(Cl)c21 | -33.9 | 11.2µM* | -1.5% | -15.9% | -24.2% | -26.5%
CC(C)CCNC(=O)CSc1nnc(-c2ccc(S(=O)(=O)N3CCCC3)cc2)n1C | -4.8 | 15.7% | -2.9% | -15.3% | -16.5% | ·
O=S(=O)(CCN1C=CC(C(F)(F)F)=NCC1)c1ccc(Cl)cc1Cl | -20.7 | 3.0% | 25.1µM* | i | -27.0% | -19.4%
c1ccc(-c2nc(NC3CC3)nc(-n3ccnc3)n2)cc1 | 2.5 | 2.51µM* | 6.2% | · | · | -13.3%
O=C(CN1CCN(c2ccccc2)CC1)Nc1nccs1 | -31.6 | 4.9% | 5.7% | · | 0.1% | -10.4%
O=S1(=O)OCCC(c2ccccc2)N1Cc1ccccc1 (stereo unspecified) | 38.3 | 5.8% | 10.3% | -12.5% | -14.9% | 71.6%
Cc1cccnc1NC(=O)C1CCN(S(=O)(=O)c2c(C)noc2/C=C/c2ccco2)CC1 | -28.9 | -0.7% | -4.3% | -1.9% | -4.6% | 0.0%
CC(=O)c1ccc(NC(=O)c2ccc3c(c2)nnn3C2CCCC2)cc1 | -3.7 | · | 7.6% | -7.4% | -5.6% | 5.1%
O=C(Nc1ccccc1-c1ccccc1)c1ccc(Cl)c([N+](=O)[O-])c1 | -32.3 | ? | -3.3% | 20µM* | 12.6µM* | -9.1%
CS(=O)(=O)N(CC(=O)O)Cc1cccc(CN(CC(=O)O)S(C)(=O)=O)c1 | 11.0 | 14.1% | -15.6% | i | -11.6% | -21.8%
